In PubChem BioAssay:

Target: E3 ubiquitin-protein ligase XIAP (Homo sapiens) (UniProt P98170)
Experiment: XIAP binders, primary screen, biophysical, small-molecule microarray, fluorescence 635 nm (AID 1181);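 also: score merges 667 nm emission and signal to noise over triplicate slides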
Details: small-molecule microarray binding, higher = more signal

E3 ubiquitin-protein ligase XIAP (Homo sapiens), sequence (P98170 whole entry, looked up): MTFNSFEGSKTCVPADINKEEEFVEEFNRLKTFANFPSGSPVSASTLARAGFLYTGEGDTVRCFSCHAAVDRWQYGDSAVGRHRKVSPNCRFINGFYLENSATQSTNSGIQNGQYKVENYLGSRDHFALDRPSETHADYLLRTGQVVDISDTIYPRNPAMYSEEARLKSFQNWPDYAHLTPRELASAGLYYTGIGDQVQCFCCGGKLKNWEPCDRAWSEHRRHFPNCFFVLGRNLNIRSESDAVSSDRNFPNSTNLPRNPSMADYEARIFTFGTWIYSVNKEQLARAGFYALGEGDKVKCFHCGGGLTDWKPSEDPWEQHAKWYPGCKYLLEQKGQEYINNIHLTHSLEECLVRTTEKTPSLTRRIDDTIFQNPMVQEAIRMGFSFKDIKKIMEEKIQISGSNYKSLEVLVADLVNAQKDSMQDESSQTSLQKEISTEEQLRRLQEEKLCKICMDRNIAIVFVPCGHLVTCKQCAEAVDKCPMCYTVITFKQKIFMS

Row | SMILES | composite z-score
1 | CCCNC(=O)[C@@]1(Sc2ccc(C)cc2)CC(=O)N(Cc2ccccc2Cl)[C@@H]1c1ccc(CO)cc1I | -0.302
2 | C=CCN1Cc2ccccc2[C@H]2OC(c3ccc(OCCCO)cc3)=N[C@@]2(CCS(=O)(=O)c2ccccc2)C1=O | -0.0599
3 | [N-]=[N+]=Nc1ccccc1C[C@]1(C(=O)N2CCOCC2)N=C(c2ccc(OCCCO)cc2)O[C@H]1c1ccccc1N=[N+]=[N-] | 0.446
4 | C[C@]1(C(=O)O)c2ccccc2C(=O)N(Cc2cc(F)cc(C(F)(F)F)c2)[C@H]1c1ccc(CO)cc1 | -0.167
5 | CC(C)c1nc2cc(Br)ccc2c(=O)o1 | 0.0705
6 | CN(C)CCCC[C@@H]1NC(=O)[C@H]2C[C@@H](C(=O)O)[C@@H](c3ccc(O)cc3)N2C1=O | 2.02
7 | CN1C(=O)C2C(C3CC3)C=C3CN(Cc4cccc(Cl)c4)[C@@H]([C@@H](O)Cc4ccccc4)C3C2C1=O (stereo partly specified) | -0.0264
8 | C=CCC(OC(C)=O)[C@@H]1[C@@H](N(Cc2ccc(-c3cccc(C(F)(F)F)c3)o2)C(=O)c2ccc(-c3ccccc3)cc2)c2cc(OCCCO)ccc2N1C(=O)c1ccc2ccccc2c1 (stereo partly specified) | -0.0889
9 | CCCCC(O)C1C=CC2C(=O)N(c3ccccc3)C(=O)C2N1Nc1ccc(C#N)cc1 (stereo unspecified) | 0.169
10 | NC(=O)N1C(=O)C2C(C1=O)C1C=C(CCCO)C2C(c2ccc(CN3CCCC3)cc2)N1Cc1sc2ccccc2c1Cl (stereo unspecified) | -0.167
11 | CC(C)=CCCC(C)=CC(O)C1C=CC2C(=O)NC(=O)C2N1Nc1ccccn1 (stereo unspecified) | 0.0602
12 | Cc1ccc(S[C@]2(C(=O)NCCCN(C)C)CC(=O)N(C3Cc4ccccc4C3)[C@@H]2c2ccc(CO)cc2I)cc1 | -0.0999
13 | COc1ccc(C#Cc2ccc3c(c2)[C@]2(C(=O)N3)[C@H](C(=O)O)[C@H]3C(=O)O[C@H](c4ccccc4)[C@H](c4ccccc4)N3[C@@H]2c2ccccc2OCCO)cc1 | 0.013
14 | COc1ccc(CCNC(=O)[C@@H]2c3ccccc3C(=O)N(Cc3ccccc3OC)[C@H]2c2ccc(CO)cc2)cc1 | -0.309
15 | C=CCC(OC(C)=O)[C@@H]1[C@@H](N(Cc2cccc3ccccc23)C(=O)Cc2ccc(OC)cc2)c2cc(OCCCO)ccc2N1C(=O)Cc1ccc2ccccc2c1 (stereo partly specified) | 0.141
16 | CC(C)(C)OC(=O)CC[C@@]1(C(=O)NCCN2CCOCC2)N=C(c2ccc(OCCCO)cc2)O[C@@H]1c1ccccc1CN=[N+]=[N-] | -0.0559
17 | CC(C)NC(=O)[C@@]1(C)c2ccccc2C(=O)N(Cc2ccccc2)[C@H]1c1ccc(CO)cc1 | -0.287
18 | CN(C)c1ccc(C(O)C2C=CC3C(=O)N(Cc4ccccc4)C(=O)C3N2n2cnnc2)cc1 (stereo unspecified) | 0.0968

Row | SMILES | composite z-score
19 | COc1ccc(C(=O)Nc2ccc(CN3C(=O)[C@@]4(O[C@@H](CCn5cc(CCO)nn5)[C@H]([Si](C)(C)c5ccc(OC)cc5)[C@H]4C)c4ccccc43)cc2)cc1 | -0.0871
20 | CC(C)C[C@H]1NC(=O)C([C@@H](C)OCc2ccccc2)NC(=O)[C@@]23C(=O)N[C@@H](Cc4ccccc4)C2[C@H](C)[C@@]2(C)O[C@H]2C3/C=C/C/C=C\CNC1=O (stereo partly specified) | 0.172
21 | COc1ccc([Si](C)(C)[C@@H]2[C@@H](CC(=O)N3CCC[C@H]3CO)O[C@]3(C(=O)N(Cc4cccc(N5CCCCC5=O)c4)c4ccccc43)[C@H]2C)cc1 | 0.0167
22 | CO[C@H]1O[C@H](CO)[C@@H](OC(=O)Nc2ccccc2-c2ccccc2)[C@H](OC(=O)Nc2ccccc2)[C@H]1OC(=O)Nc1ccccc1 | 0.0479
23 | CCCCC(O)C1C=CC2C(=O)N(c3ccccc3)C(=O)C2N1Nc1ccc([N+](=O)[O-])cc1 (stereo unspecified) | -0.156
24 | C=CCNC(=O)[C@@H]1[C@H]2C(=O)O[C@H](c3ccccc3)[C@H](c3ccccc3)N2[C@H](c2ccc(OCCO)cc2)[C@@]12C(=O)Nc1ccc(C#CC3(O)CCCCCC3)cc12 | -0.0095
25 | CN1C(=O)C2C(C1=O)C1C=C(c3ccc(CO)cc3)C2C(C2CC2)N1C (stereo unspecified) | -0.0611
26 | COC(=O)[C@@]1(Cc2ccc(F)cc2)[C@H]2c3cc(C(=O)N4CCCC4)n(Cc4ccccn4)c3C[C@H]2CN1C(=O)c1ccccc1 | 0.0945
27 | NC(=O)N1C(=O)C2C(C1=O)C1C=C(CCCO)C2C(c2ccc(CN3CCCC3)cc2)N1Cc1cc2c(cc1Br)OCO2 (stereo unspecified) | 0.0251
28 | CCCCN1CC=CC23O[C@@H]4/C=C\CCCOC(=O)C4[C@H]2C(=O)N(C(CO)C(C)C)[C@@H]3C1=O (stereo partly specified) | -0.0393
29 | O=C1O[C@H](c2ccccc2)[C@H](c2ccccc2)N2[C@H]1[C@@H](C(=O)N1CCN(c3ncccn3)CC1)[C@]1(C(=O)Nc3ccc(C#CCCO)cc31)[C@H]2c1ccc(O)cc1 | -0.088
30 | O=C1NC(=O)C2C1C=CC(C(O)c1ccc([N+](=O)[O-])cc1)N2Nc1ccccn1 (stereo unspecified) | 0.103
31 | O=C1C2C=CC(C(O)c3ccc([N+](=O)[O-])cc3)N(Nc3ccccc3F)C2C(=O)N1c1ccccc1 (stereo unspecified) | 0.0049
32 | COc1ccc([Si](C)(C)[C@@H]2[C@@H](CC(=O)N(CCO)Cc3ccccc3)O[C@]3(C(=O)N(Cc4ccc(I)cc4)c4ccccc43)[C@H]2C)cc1 | -0.0658
33 | CN1C(=O)C2C(C1=O)C1C=C(CCCO)C2C(C2CC2)N1Cc1cccc(OC(F)(F)F)c1 (stereo unspecified) | 0.0105
34 | CCOC(=O)C[C@H]1[C@H](OC(=O)c2cc3ccccc3oc2=O)[C@@H](NC(=O)CC(C)C)c2cc(OCCCO)ccc2N1C(=O)Cc1ccc(OC)cc1 | -0.284
35 | NC(=O)N1C(=O)C2C(C1=O)C1C=C(CCCO)C2C(C2CC2)N1Cc1sc2ccccc2c1Cl (stereo unspecified) | 0.0374
36 | COCCn1c(C(=O)N(C)C)cc2c1C[C@H]1CN(C(=O)c3ccccc3)[C@@](Cc3ccc(OC)cc3)(C(=O)OC)[C@@H]21 | 0.131
